Screening results deposited in PubChem BioAssay by National Center for Advancing Translational Sciences (NCATS).
JMJD2A Tudor = JMJD2A Tudor domain (human) inhibition; O75164; AlphaScreen JMJD2A-Tudor / H3K4me3 peptide binding; Potency, µM (highest dose often 114 µM), without a hit: at the top dose activity change, negative = inhibition, hits mostly inhibitors; 4.4% of 390,000 active; also: % is scaled to controls: 0 for no effect and ±100 for the full control effect; nearly all actives have a fitted effect of over 50% in size
Sfp PPTase inh = inhibitors of Bacillus subtilis Sfp phosphopantetheinyl transferase; AID 1490; Biochemical Sfp PPTase activity, qHTS; Potency, µM, for the others: largest response in the series, negative = inhibition, most hits filed as inhibitors; Q9F4F7; 3.5% of 310,000 active;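 also: the enzyme is Sfp with the accession as filed and its product quenches rhodamine fluorescence; 0% = enzyme reaction without inhibitor and -100% = no enzyme wells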
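With Hepes-Na pH 7.6 buffer containing 10 mM MgCl2, Sfp (15 nM) modified BHQ-2-YbbR (12.5 uM) using rhodamine-CoA (5 uM). Two reads 30 minutes apart at 525/598 nm yielded each well's rate.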
HP1b binding inh = blocks HP1-beta chromodomain binding to methylated histone tails; P83916; AlphaScreen HP1-beta / biotin-H3K9me3 peptide binding; Potency, µM (doses to about 114 µM), for inactives: at the highest dose activity change, negative = inhibition, hits mostly inhibitors; 0.56% of 390,000 active; also: nearly all actives have a fitted effect of over 70% in size
Target sequence (P83916 whole entry, looked up): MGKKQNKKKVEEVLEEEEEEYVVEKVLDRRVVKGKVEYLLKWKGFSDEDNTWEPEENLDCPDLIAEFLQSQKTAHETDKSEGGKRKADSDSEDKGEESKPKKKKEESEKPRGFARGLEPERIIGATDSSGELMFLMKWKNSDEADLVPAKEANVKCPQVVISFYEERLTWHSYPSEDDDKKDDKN
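AlphaScreen: HP1-beta (50 nM) preformed 30 min with biotin-H3(1-18)K9me3 peptide (50 nM) in PBS pH 7.4, 0.01% Tween-20. Compound added for 30 min at RT, then streptavidin donor/nickel chelate acceptor beads (10 ug/mL) for 30 min.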
G9a inh = blocks human histone lysine methyltransferase G9a; G9a H3K9 monomethylation, AlphaScreen, 2 h; Potency, µM (highest dose often 102 µM), without a hit: at the highest dose activity, negative = inhibition, usual class: inhibitors; 8.8% of 350,000 active; also: % is scaled to controls: 0 for no effect and ±100 for the full control effect; nearly all actives have a fitted effect of over 75% in size
Target sequence (Q96KQ7 913-1193 limits assumed): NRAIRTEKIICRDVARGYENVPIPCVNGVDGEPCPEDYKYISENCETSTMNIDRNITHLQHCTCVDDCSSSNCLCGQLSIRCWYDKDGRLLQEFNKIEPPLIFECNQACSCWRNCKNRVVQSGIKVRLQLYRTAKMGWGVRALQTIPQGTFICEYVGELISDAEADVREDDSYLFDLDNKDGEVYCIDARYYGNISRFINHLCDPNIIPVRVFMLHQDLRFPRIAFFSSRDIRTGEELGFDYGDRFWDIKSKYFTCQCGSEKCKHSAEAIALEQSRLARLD
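AlphaScreen detection with an anti-monomethyl H3K9 antibody quantified product after a 2 h room-temperature reaction containing 500 nM biotinylated H3K9 peptide, 20 µM SAM and 20 nM enzyme, which had been preincubated 15 min with compound.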
BAZ2B inh = inhibitors of human BAZ2B bromodomain; Q9UIF8; AlphaScreen BAZ2B-H3K14Ac peptide displacement; 4.4% of 360,000 active; Potency, µM (top dose mostly 114 µM), inactives show at the top dose activity change, negative = inhibition, usual class: inhibitors; also: % is scaled to controls: 0 for no effect and ±100 for the full control effect; nearly all actives have a fitted effect of over 60% in size
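AlphaScreen luminescence quantifies BAZ2B engagement of H3K14Ac peptide; the protein and biotinylated peptide are both at 50 nM final, buffer PBS pH 7.4 with 0.01% Tween-20, all steps at room temperature.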
L3MBTL1 block = inhibitors of human L3MBTL1 | Q9Y468 | Potency, µM (series often up to 57.1 µM), without a hit: at the top dose activity, negative = inhibition, actives largely listed as inhibitors | 0.66% of 230,000 active | AlphaScreen L3MBTL1–H3K9me1 peptide binding; also: % is scaled to controls: 0 for no effect and ±100 for the full control effect; nearly all actives have a fitted effect of over 60% in size
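Read-out is AlphaScreen signal from streptavidin donor and nickel chelate acceptor beads (10 ug/mL final each) bridging L3MBTL1 (50 nM) and biotinylated K9-monomethylated H3(1-15) peptide (75 nM), after 30 min compound exposure at room temperature.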
* hit, by the source's call; ? = inconclusive; . = no result shown; ! = not confirmed by another sample; [ ] = another dose, or the depositor's remark. Sampled rows, rich in hits. Any-hit rate of the full collection: about 12%. Calls follow the shape of the dose curve; as a rule, active = well fitted curve in the direction sought with a large enough effect; inconclusive = small, poorly fitted or top-dose-only effect, or another doubt; inactive = no such curve, though single readings can be large; an effect the other way counts as inactive or inconclusive. Potency is read from the fitted curve at half-maximal effect.

SMILES	JMJD2A Tudor	Sfp PPTase inh	HP1b binding inh	G9a inh	BAZ2B inh	L3MBTL1 block
COc1ccccc1CCNC(=O)Cc1c(C)c2c(O)cc(C)cc2oc1=O	-1%	.	36%	-29%[59 µM]	-4%	.
CCOC(=O)CSc1nc2sc(C)c(C)c2c(=O)[nH]1	16%	-6%	62%	-6%[12.7 µM]	2%	?
Cn1c(=S)c2[nH]c(SCCN3CCCC3)nc2n(C)c1=O	?	40µM*	7%	-142%[59 µM]	?	.
CCOCCCNC(=O)C1CCN(c2nn3cc(-c4ccc(F)cc4)nc3s2)CC1	7%	.	23%	-5%[59 µM]	0%	.
O=C1OC(C(=O)Nc2nccs2)Cc2ccccc21 (centres undefined)	-21%	-8%	18%	-47%[59 µM]	-38%	.
COc1ccc(NCc2ccc(OC)c(OC)c2)cc1	.	-3%	.	?	?	-9%
CC(=O)Nc1ccc(NC(=O)CCc2ccc(C)o2)cc1	-7%	7%	21%	19%	-19%	.
Cc1ccc(CNC(=O)CN2C(=O)CSc3c2c(C)nn3-c2ccccc2)cc1	-33%	.	-16%	10%[59 µM]	-3%	.
COc1ccccc1NC(=O)CCCN1C(=O)C2CC=CCC2C1=O (centres undefined)	-4%	10%	17%	28%	2%	.
Nc1n[nH]c(N)c1N=Nc1ccc(Cl)cc1Cl	32µM*	-18%	-11%	?	32µM*	-17%
Cc1cc(N2CCCCC2)nc2ccc(NC(=O)/C=C/c3ccc(OCCC(C)C)cc3)cc12	-30%	.	-2%	-8%[59 µM]	-5%	.
Nn1c(SC/C=C/c2ccccc2)nnc1-c1ccccn1	20µM*	-23%	31%	28µM*	11µM*	?
COc1cccc(NC(=S)N2CCN(c3ccccn3)CC2)c1	89µM*	11%	8%	-1%	-10%	2%
COc1ccc2oc(=O)c(C(=O)NCCc3c(C)[nH]c4ccc(C)cc34)cc2c1	?	.	?	?	25µM*	.
CCOC(=O)C1CCN(Cc2ccc(C(=O)OC)cc2)CC1	5.6µM*	-11%	-26%	?	50µM*	.
COc1cc(NCC(=O)Nc2cccc(S(=O)(=O)N3CCCCC3)c2)cc(OC)c1OC	?	.	10%	?	-12%	-2%
Cc1ccc(S(=O)(=O)CCC(=O)Nc2cc(Cl)ccc2-n2cncn2)cc1	-22%	.	15%	56µM*	9%	-1%
C=CCC(C)(O)/C=C/c1ccccc1 (centres undefined)	.	-6%	.	.	.	.
CC(C)(C)c1ccc(/C=N/N2C(=O)CSC2=S)cc1	-34%	-1%	-5%	?	?	.
COc1ccc(Nc2c([N+](=O)[O-])ccc3c2=NC2(CCCCC2)N=3)cc1	16µM*	-3%	8.9µM*	10µM*	7.1µM*	?
CCN1CCN(Cc2ccc(NC(=O)c3ccc(C)c(NC(=O)c4ccc5n[nH]nc5c4)c3)cc2C(F)(F)F)CC1	-19%	-1%	41%	-14%[12.7 µM]	-18%	.
Cc1nc(NCCc2ccccc2)sc1C(=O)N(C)C	-4%	?	-17%	25µM*	6%	.
O=C(Cc1ccccc1)Nc1nnc(-c2ccco2)s1	-17%	6%	17%	-17%[12.7 µM]	?	.
O=C(Cc1ccc(F)cc1)NCc1nc2cccnc2n1Cc1ccc(F)cc1	-13%	.	28%[57 µM]	11%[59 µM]	4%	.
COc1ccc(NC(=S)NCCc2c[nH]c3ccc(OC)cc23)c(OC)c1	?	-12%	-36%	.	45µM*	-23%
SMILES	JMJD2A Tudor	Sfp PPTase inh	HP1b binding inh	G9a inh	BAZ2B inh	L3MBTL1 block
CN(C)S(=O)(=O)c1cccc(NC(=O)c2ccc(N3CCOCC3)c([N+](=O)[O-])c2)c1	-33%	?	-5%	50µM*	?	-4%
O=C(C(Cl)c1ccccc1)N1CCOCC1 (centres undefined)	-18%	6%	-11%	22µM*	30%	.
CN1CCN(C(=S)NC(=O)/C=C/c2cccs2)CC1	?	-7%	24%	50µM*	-17%	-5%
CCCCn1c(N)c(N(CC(C)C)C(=O)Cn2c(=O)oc3ccccc32)c(=O)[nH]c1=O	-13%	.	-14%	-27%	5%	1%
CCOC(=O)N1CCN(C(=O)c2ccc3c(c2)N(Cc2cccc(Cl)c2)C(=O)c2ccccc2S3=O)CC1 (centres undefined)	-23%	5%	39%	1%[59 µM]	-38%	.
NCCc1cnc[nH]1	-21%	?	32%	8.4µM*!	?	-12%
O=C(NNC(=O)C12CC3CC(CC(C3)C1)C2)c1cnccn1	-1%	-28%	33%	3.2µM*	-3%	22%
Oc1cccc(/C=N/n2c(C3CCCCC3)n[nH]c2=S)c1	32µM*	-7%	-20%	2µM*	-24%	.
COc1ccc(S(=O)(=O)N(C(=O)C(C)C)c2ccc3oc(=O)sc3c2)cc1	-21%	?	48%	7.9µM*	?	.
N#Cc1c(NC(=O)CSc2nnc(-c3ccco3)n2-c2ccccc2)sc2c1CCC2	-15%	-20%	10%	?	-28%	.
CC(C)Cn1c(-c2cccc(Br)c2)nc2ccccc21	19%	.	85%	9%[59 µM]	11%	.
COc1ccc(-c2nnc(OCc3nc4ccccc4n3C)c3ccccc23)cc1	50µM*	3%	3%	-1%[59 µM]	-35%	0%
CC(=O)Oc1cc2c3c(c1)/C(=C1/SC(=S)NC1=O)C(=O)N3C(C)(C)C=C2C	11µM*	35µM*	?	8.9µM*	7.9µM*	-20%
C/C(=N\Nc1cccc([N+](=O)[O-])c1)c1cc2ccccc2o1	-26%	21%	35%	-30%	-25%	-6%
Nc1nc(NCc2ccco2)nc(N2CCCCCC2)c1[N+](=O)[O-]	56µM*	-22%	?	?	50µM*	-5%
O=C(CCCCCn1c(=S)[nH]c2ccccc2c1=O)N1CCOCC1	28%	?	44%	35µM*	-36%[57.1 µM]	-4%
COC(=O)c1c(NC(=O)C2COc3ccccc3O2)sc2c1CCN(Cc1ccccc1)C2 (centres undefined)	?	1%	11%	79µM*	-10%	0%
CCN(CC)CCNC(=O)c1ccc(NC(=O)c2cccc(S(=O)(=O)N3CCc4ccccc43)c2)cc1	?	.	?	32µM*	-13%	-12%
COC(=O)c1c(NC(=O)/C=C/c2ccco2)sc2c1CCC2	-35%	-6%	11%	-3%[59 µM]	?	-19%
COc1ccc(C2C(C(=O)Nc3ccccc3)=C(C)Nc3nc(-c4ccccc4)nn32)cc1OC (centres undefined)	-17%	.	1%	-1%[59 µM]	-24%	.
